Source: ChEMBL document CHEMBL3433997, “St. Jude Leishmania screening dataset” (2016)

Assays:
Format in all cases: functional
[1] = molecular target: Solute carrier family 2, facilitated glucose transporter member 1 (Homo sapiens) (UniProt P11166); assay: ST_JUDE_LEISH: Cytotoxicity at 2uM final concentration against transgenic Leishmania Mexicana promastigotes LmGLUT1 that are glucose transport deficient and complemented with the human glucose transporter GLUT1. Activity is measured by DNA content using SYBR green in vitro
[2] = molecular target: Hexose transporter 1 (Plasmodium falciparum) (UniProt O97467); assay: ST_JUDE_LEISH: Cytotoxicity at 2uM final concentration against transgenic Leishmania Mexicana promastigotes LmPfHT that are glucose transport deficient and complemented with the Plasmodium falciparum hexose transporter. Activity is measured by DNA content using SYBR green in vitro
[3] = molecular target: Glucose transporter (Leishmania mexicana) (UniProt O61059); assay: ST_JUDE_LEISH: Cytotoxicity at 2uM final concentration against transgenic Leishmania Mexicana promastigotes LmGT2 that are glucose transport deficient and complemented with the L. Mexicana glucose transporter 2. Activity is measured by DNA content using SYBR green in vitro

Chain of Solute carrier family 2, facilitated glucose transporter member 1 (Homo sapiens) (P11166 whole entry): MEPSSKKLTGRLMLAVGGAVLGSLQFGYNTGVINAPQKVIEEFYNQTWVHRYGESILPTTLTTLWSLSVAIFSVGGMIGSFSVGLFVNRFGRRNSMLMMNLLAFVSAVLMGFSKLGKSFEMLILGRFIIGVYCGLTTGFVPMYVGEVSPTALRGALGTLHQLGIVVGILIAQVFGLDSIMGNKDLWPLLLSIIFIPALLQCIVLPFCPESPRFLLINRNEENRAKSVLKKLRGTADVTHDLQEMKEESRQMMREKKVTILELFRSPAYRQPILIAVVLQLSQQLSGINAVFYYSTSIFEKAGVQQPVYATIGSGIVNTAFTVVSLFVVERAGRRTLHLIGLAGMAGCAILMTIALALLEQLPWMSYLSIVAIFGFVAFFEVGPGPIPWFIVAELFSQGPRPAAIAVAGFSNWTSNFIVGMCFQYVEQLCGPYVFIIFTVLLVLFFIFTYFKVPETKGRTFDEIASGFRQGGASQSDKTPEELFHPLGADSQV

| Compound | inhibition [1] [%] | inhibition [2] [%] | inhibition [3] [%] |
| --- | --- | --- | --- |
| COc1cc(C(=O)N2CCN(C(C)C)CC2)ccc1CN(C)CCCN1CCN(c2cccc(Cl)c2Cl)CC1 | 0.76 | 0.33 | 0.31 |
| Cc1cc(NCc2ccccc2)nc(NCc2ccccc2)n1 | 11.8 | 5.78 | 4.43 |
| CS(=O)(=O)c1ccc(-c2cncc(Nc3cccc([N+](=O)[O-])c3)c2)cc1 | 7.42 | 7 | 6.3 |
| Cc1cc(Nc2cccc(C(F)(F)F)c2)nc2ccc(NC(=O)c3ccc(=O)[nH]c3)cc12 | -0.79 | -0.69 | -0.59 |
| CCOc1ccc(Br)cc1/C=C/C(=O)Nc1ccc2c(c1)CN(C)CCC2 | 4.12 | 5.18 | 4.34 |
| COc1ccc(NC(=O)Nc2ccc(-c3ccccc3)cc2)cc1Cn1cnc(N2CCCNCC2)cc1=O | 3.65 | 2.02 | 4.94 |
| O=C(/C=C/c1ccc(Cl)c(Cl)c1)NCCCCCN1CC[C@H](NC(=O)Nc2ccc(Oc3ccccc3)cc2)C1 | -0.32 | -1.24 | 1.17 |
| CC(C)N1CCN(C(CN2CCN(CCCOc3ccc(-c4ccccc4)cc3)CC2)c2ccc(F)cc2)CC1 (stereo unspecified) | 60.6 | 32 | 103 |
| O=C(Nc1cccc(-c2ccc(CN3CCCC3)cc2)c1)c1cccc(F)c1 | -0.49 | 1.18 | 0.62 |
| NS(=O)(=O)c1ccc(Nc2nccc(-c3c(-c4cccc(NC(=O)c5c(F)cccc5F)c4)nn4ccccc34)n2)cc1 | 11.8 | 14.8 | 8.76 |
| CCN(CC)CCCC(C)Nc1ccnc2ccc(-c3ccccc3)cc12 (stereo unspecified) | -0.2 | -0.17 | 1.04 |
| CCn1c(SCC(=O)Nc2cc(C(F)(F)F)ccc2Cl)nc2ccccc2c1=O | 1.69 | 3.62 | 4.32 |
| CCc1ccc(C2CCN(CCCCNC(=O)c3ccc(-c4ccc(C(F)(F)F)cc4)cc3)CC2)c(OCCO)c1 | 7.26 | 7.58 | 6.13 |
| O=C(Nc1ccc(Cl)cc1C(=O)Nc1ccncc1)c1ccc(Cl)cc1Cl | 6.71 | 5.88 | 5.53 |
| Cc1nc2c(s1)c(=O)cc(CCc1cccc(F)c1F)n2CC(=O)N(Cc1ccc(-c2ccc(C(F)(F)F)cc2)cc1)C1CCN(C(C)C)CC1 | 1.07 | 0.83 | 1.78 |
| COc1ccc2[nH]c(C)cc(=NN=Cc3cccc(Cl)c3)c2c1 | -0.18 | 4.08 | -1.05 |
| COc1cc2nc(N3CCC(C(N)=O)CC3)nc(NCc3ccccc3)c2cc1OC | 3.29 | 1.29 | 0.48 |
| CCc1cc(CNC2CCN(CCc3c(F)cnc4ccc(OC)nc34)CC2)cc2c1OCCO2 | 23.9 | 34.5 | 19.9 |
| O=C(Nc1cccc(-c2ccc(-c3nc4cc(C(F)(F)F)ccc4[nH]3)s2)c1)c1c[nH]cn1 | 0.15 | -0.45 | 0.77 |

| Compound | inhibition [1] [%] | inhibition [2] [%] | inhibition [3] [%] |
| --- | --- | --- | --- |
| Cc1cccc2nc(-c3ccc(-c4cccc(CNC(C)C)c4)s3)[nH]c12 | 2.58 | 1.37 | 3.77 |
| Cc1cccc2nc(-c3cccc(-c4ccc(NC(=O)Nc5ccsc5)cc4)c3)[nH]c12 | 5 | 4.66 | 2.53 |
| COc1ccc(-c2ccc(CNCc3ccsc3)cc2)cc1S(=O)(=O)NCCN1CCCC1 | -0.99 | 0.23 | -2.28 |
| CCCc1ccc(N2C(N)=NC(N)=NC2(C)C)cc1 | 1.9 | 1.17 | -2.29 |
| Cc1ccc(NC(=S)NC2CCN(CCCCCNC(=O)/C=C/c3ccc(Cl)c(Cl)c3)CC2)cc1Cl | -0.23 | -0.31 | -1.1 |
| CCOc1cc(C)ccc1C1CCN(CCCCNC(=O)c2ccc(-c3ccc(C(F)(F)F)cn3)cc2)CC1 | 10.4 | 9.74 | 7.82 |
| O=c1cc(NCCCNCc2cccc(I)c2)[nH]c2ccccc12 | 0.98 | 0.27 | -0.58 |
| Cc1nc2nc(N)nc(N)c2c(C)c1Cc1ccc(C#N)cc1 | 0.34 | 4.37 | -0.44 |
| Cc1ccc(Cn2c(N3CCC(C(=O)NCc4ccccn4)CC3)nc3ccccc32)cc1 | 4.09 | 4.68 | 7.97 |
| CCc1c(C)nc(-n2nc(C)cc2NC(=O)c2cccc3ccccc23)[nH]c1=O | -3.49 | -1.41 | 3.73 |
| COc1ccc(CCn2c(C3CCCCC3)nc3oc4ccccc4c(=O)c3c2=O)cc1 | 3 | 5.28 | -0.12 |
| Nc1ncc(-c2ccc(NC(=O)Nc3cc(C(F)(F)F)ccc3F)cc2)c(N)n1 | -0.9 | 0.23 | 0.6 |
| Cc1cccc(C(=O)Nc2ccnc(N3CCC(N(C)Cc4ccc(C#N)cc4)CC3)c2)c1 | 3.54 | 2.52 | 3.1 |
| NC(=O)c1cccc(Nc2nccc(Nc3ccc(Oc4cccc5ccccc45)cc3)n2)c1 | 7.84 | 7.66 | 1.31 |
| CCc1ccc(NC(=O)C=NNC(=N)N)cc1 | 1.51 | 1.46 | 1.17 |
| Oc1cc(Nc2ccnc3cc(I)ccc23)c(F)cc1Cl | 6.52 | 2.02 | 3.58 |
| O=c1c2sc(-c3ccc(Cl)cc3)cc2ncn1Cc1ccc(OCCN2CCCC2)c2ccccc12 | 4.34 | 2.61 | 1.85 |
| CC(=O)Nc1ccc2[nH]cc(C3CCN(CCC4CCN(C(=O)/C=C/c5ccc(Cl)c(Cl)c5)CC4)CC3)c2n1 | 0.57 | 0.67 | -1.33 |
